The supplement of paper PMC11732987, “Enantioselective OTUD7B fragment discovery through chemoproteomics screening and high-throughput optimisation” (Communications Chemistry, 2025)

Key:
Assay in all cases: log2 ratio of Biotin-Ahx-Ub-VS probe labelling (fragment/DMSO); higher = less target engagement (more negative = stronger competition), active = hit call of the paper (q ≤ 0.05, log2 ratio ≤ -1)
Settings in all cases: compound concentration: 200 uM; treatment time: 3 h
[1] = biological target: T1, USP19 (UniProt O94966)
T1 sequence (whole entry): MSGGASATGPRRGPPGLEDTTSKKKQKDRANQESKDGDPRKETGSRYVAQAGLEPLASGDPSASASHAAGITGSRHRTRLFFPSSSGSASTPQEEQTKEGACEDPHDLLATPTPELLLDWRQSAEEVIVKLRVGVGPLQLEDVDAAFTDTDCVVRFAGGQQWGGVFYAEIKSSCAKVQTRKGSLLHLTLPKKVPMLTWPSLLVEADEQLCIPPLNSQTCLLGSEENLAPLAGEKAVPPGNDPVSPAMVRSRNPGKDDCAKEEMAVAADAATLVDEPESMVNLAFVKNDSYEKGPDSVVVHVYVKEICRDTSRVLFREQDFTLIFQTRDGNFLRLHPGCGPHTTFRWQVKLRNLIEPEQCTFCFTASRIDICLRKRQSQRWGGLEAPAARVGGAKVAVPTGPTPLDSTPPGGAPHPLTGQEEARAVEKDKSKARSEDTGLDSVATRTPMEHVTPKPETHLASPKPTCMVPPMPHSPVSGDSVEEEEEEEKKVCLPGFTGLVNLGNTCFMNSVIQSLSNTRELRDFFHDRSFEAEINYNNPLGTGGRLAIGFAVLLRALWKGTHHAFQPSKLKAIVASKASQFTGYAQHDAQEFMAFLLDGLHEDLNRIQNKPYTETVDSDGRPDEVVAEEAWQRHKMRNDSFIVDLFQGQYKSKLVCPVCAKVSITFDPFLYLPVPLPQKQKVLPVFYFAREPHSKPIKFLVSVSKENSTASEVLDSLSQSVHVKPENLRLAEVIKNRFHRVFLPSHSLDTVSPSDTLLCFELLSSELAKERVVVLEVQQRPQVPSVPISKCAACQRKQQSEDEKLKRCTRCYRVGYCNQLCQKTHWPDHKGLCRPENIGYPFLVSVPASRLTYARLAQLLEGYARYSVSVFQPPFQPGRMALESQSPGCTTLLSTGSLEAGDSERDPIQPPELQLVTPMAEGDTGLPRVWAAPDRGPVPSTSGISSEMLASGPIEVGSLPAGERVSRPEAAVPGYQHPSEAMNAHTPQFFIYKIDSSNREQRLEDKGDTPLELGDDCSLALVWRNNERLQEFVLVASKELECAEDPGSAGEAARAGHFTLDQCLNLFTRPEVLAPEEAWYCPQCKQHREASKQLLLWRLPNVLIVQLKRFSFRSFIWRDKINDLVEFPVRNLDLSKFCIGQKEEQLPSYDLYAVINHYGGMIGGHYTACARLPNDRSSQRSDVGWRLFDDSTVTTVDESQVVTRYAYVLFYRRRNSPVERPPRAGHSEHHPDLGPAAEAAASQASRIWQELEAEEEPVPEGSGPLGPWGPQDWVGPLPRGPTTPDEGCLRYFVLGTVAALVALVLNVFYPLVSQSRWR
How it was run: (§1)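 Labelled DUBs from HEK293T lysate were NeutrAvidin-enriched, digested with LysC and trypsin, and run by diaPASEF LC-MS/MS. Before that, each 495 µg sample in Tris/CHAPS/IGEPAL buffer with protease inhibitors was treated in triplicate with fragment at 200 µM or vehicle for 3 h, then with Biotin-Ahx-Ub-VS at 0.5 µM final for 1 h. Values are average log2 ratios of fragment over vehicle by unpaired t-test, based on global-median-normalised Spectronaut label-free quantities from proteins with ≥2 unique peptides.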

[2] = biological target: USP24 (UniProt Q9UPU5)
How it was run: as §1

[3] = biological target: T2, USP25 (UniProt Q9UHP3)
T2 sequence (whole entry): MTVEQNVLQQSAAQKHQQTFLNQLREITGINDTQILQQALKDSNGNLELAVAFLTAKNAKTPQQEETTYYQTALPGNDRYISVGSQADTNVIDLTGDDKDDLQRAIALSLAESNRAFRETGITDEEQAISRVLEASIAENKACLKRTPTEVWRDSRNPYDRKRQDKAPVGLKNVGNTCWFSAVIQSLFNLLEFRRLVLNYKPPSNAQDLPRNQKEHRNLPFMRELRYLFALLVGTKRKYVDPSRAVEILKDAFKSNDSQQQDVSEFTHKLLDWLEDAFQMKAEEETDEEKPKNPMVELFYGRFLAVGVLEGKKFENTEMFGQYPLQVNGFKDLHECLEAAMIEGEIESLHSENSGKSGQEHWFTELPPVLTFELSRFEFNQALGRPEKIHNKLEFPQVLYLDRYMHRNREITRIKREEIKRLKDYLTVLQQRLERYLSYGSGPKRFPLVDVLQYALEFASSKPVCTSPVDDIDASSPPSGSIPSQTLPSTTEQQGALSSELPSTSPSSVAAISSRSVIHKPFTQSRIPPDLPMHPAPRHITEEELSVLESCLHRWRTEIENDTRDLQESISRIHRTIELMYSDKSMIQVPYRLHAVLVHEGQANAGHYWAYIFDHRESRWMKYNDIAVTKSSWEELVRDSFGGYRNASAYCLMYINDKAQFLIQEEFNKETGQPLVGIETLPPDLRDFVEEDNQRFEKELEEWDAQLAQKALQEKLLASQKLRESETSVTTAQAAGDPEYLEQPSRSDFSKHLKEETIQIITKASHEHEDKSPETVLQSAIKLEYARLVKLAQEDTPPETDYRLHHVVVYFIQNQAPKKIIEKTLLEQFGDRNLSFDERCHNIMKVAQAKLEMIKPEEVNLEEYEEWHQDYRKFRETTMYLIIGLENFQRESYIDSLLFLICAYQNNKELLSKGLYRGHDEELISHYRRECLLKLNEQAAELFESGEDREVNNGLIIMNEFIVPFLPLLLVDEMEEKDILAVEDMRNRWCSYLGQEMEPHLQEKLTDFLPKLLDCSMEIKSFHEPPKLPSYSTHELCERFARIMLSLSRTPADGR
How it was run: as §1

[4] = biological target: T3, USP28 (UniProt Q96RU2)
T3 sequence (whole entry): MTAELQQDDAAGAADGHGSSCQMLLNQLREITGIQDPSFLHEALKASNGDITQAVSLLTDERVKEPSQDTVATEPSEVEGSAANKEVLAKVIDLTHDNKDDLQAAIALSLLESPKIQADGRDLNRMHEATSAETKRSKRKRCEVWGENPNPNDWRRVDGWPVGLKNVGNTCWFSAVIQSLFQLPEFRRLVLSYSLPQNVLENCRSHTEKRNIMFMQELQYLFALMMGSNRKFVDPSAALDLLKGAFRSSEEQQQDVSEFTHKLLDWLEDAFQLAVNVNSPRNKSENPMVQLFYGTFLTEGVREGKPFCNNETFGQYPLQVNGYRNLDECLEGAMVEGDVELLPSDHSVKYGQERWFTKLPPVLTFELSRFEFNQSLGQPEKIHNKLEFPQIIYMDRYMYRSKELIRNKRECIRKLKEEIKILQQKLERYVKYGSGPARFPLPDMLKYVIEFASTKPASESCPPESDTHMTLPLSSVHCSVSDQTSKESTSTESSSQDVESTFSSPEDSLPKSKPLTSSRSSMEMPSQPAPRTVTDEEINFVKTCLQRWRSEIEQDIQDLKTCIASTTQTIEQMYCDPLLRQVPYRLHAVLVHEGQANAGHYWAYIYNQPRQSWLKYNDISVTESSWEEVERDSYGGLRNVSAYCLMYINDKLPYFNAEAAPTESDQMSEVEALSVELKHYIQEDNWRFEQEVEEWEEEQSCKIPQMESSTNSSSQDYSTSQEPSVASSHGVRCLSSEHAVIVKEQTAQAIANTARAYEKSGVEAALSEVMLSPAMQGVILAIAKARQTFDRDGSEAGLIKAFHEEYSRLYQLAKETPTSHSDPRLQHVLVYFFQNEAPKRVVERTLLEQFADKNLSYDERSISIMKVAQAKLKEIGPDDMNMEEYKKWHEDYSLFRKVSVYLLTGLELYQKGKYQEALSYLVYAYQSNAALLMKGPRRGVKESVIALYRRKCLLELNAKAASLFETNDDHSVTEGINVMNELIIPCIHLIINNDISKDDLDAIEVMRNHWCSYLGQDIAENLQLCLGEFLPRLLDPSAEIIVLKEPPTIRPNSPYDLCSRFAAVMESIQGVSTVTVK
How it was run: as §1

Measured: log2 ratio of Biotin-Ahx-Ub-VS probe labelling

USP24, sequence (Q9UPU5 whole entry): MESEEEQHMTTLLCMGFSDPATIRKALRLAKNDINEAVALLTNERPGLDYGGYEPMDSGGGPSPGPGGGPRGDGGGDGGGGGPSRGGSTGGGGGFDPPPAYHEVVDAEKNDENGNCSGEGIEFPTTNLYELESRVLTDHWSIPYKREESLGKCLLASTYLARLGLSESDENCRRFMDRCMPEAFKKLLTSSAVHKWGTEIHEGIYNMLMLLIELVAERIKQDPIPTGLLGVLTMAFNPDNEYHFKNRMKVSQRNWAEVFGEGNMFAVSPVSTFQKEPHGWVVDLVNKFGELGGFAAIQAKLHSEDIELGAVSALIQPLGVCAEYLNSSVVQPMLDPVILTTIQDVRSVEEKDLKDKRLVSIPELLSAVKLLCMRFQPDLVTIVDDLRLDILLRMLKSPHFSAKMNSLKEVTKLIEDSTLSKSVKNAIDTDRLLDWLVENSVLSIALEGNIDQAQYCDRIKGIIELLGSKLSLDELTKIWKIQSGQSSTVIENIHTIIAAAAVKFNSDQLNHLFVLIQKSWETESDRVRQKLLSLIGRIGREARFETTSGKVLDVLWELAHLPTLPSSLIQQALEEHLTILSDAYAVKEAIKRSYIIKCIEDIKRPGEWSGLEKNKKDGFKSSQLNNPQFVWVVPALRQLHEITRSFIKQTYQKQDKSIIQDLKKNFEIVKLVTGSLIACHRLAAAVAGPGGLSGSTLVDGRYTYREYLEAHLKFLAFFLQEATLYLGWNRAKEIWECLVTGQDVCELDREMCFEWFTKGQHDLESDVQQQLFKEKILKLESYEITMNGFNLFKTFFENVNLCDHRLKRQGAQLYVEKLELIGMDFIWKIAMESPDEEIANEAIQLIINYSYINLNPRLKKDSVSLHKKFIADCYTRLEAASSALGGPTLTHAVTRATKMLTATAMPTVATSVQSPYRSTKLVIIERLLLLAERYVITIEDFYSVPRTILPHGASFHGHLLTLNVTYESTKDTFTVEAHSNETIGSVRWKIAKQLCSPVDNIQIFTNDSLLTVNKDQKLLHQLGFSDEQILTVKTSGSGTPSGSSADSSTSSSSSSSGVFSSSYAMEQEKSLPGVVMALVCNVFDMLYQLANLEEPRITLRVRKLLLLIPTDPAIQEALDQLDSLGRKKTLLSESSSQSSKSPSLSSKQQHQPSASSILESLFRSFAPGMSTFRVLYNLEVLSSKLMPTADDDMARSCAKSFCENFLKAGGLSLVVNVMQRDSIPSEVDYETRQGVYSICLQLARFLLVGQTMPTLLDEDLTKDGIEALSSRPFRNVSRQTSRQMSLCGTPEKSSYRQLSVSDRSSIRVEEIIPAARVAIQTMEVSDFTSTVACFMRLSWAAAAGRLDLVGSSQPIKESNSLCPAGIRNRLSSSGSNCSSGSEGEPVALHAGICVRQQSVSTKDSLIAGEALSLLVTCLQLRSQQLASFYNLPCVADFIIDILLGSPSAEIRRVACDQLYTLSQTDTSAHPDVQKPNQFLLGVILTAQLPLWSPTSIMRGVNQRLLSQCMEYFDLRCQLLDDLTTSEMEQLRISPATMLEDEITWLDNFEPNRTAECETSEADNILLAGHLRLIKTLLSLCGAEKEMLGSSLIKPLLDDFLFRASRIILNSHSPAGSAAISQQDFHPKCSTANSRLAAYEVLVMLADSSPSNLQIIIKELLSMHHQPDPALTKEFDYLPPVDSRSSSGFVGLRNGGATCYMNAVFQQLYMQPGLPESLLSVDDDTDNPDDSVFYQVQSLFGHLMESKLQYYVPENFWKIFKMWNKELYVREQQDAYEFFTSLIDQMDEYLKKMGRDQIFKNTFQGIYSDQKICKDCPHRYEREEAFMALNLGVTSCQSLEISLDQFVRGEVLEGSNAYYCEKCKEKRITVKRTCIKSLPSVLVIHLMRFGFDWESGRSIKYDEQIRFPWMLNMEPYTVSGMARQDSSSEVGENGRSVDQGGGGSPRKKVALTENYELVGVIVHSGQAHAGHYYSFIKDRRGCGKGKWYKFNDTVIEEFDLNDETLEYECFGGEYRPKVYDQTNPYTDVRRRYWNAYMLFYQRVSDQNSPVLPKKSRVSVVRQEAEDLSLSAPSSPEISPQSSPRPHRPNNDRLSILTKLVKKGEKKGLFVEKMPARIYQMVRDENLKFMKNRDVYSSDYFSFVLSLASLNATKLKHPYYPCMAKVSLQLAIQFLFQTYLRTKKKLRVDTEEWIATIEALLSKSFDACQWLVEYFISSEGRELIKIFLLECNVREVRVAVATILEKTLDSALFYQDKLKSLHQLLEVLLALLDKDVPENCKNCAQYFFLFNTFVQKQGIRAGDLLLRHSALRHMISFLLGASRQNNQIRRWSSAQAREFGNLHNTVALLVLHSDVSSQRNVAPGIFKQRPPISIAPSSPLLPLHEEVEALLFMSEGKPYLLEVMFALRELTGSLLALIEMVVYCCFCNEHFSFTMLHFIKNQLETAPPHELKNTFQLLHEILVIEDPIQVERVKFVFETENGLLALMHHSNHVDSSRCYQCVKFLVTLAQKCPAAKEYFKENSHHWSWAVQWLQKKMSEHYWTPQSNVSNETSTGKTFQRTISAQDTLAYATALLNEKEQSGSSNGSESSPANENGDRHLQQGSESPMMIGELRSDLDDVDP

CCN(C(=O)CCl)C1CCCCC1
inactive: [1] 0.1 | [2] -0.333 | [3] 0.0335 | [4] -0.0965
